This is an account of results in PubChem BioAssay (NCATS).

Test [1] is described as follows: Validation screen for small molecules that induce DNA re-replication in MCF 10A normal breast cells (AID 463097). Further: nearly all actives have a fitted effect of over 60% in size. The method, boiled down:
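Read-out is Hoechst total nuclear intensity by fluorescence scanning imager, flagging increased high-DNA-content nuclei. Compounds were incubated with MCF 10A cells for 48 hr (37 C, 5% CO2) before 40 min staining.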

In test [2] the target is Ubiquitin carboxyl-terminal hydrolase 2 (Homo sapiens) (UniProt O75604). Description: qHTS Validation Assay for Inhibitors of Ubiquitin-specific Protease USP2a Using CHOP2 as the Reporter (AID 463106). The method, boiled down: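 Fluorescence read-out at Ex 485nm/Em 531nm after 60min RT, following addition of 25nM Ub-CHOP2 plus 25nM reporter substrate to USP2 core (10nM) pretreated 30min with compound. Data normalized to NEM full inhibition; concentration-response curves fitted.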
In general terms: In qHTS, concentration-response curves come from the screen itself.

In test [3] the target is DNA polymerase III PolC-type (Bacillus subtilis (strain 168)) (UniProt P13267). The test can be described thus: qHTS Validation Assay for the Inhibitors of DNA Replication in Gram-Positive Bacteria (AID 485295).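 Further: reconstituted holoenzyme with PolC plus beta clamp SSB and primase; PicoGreen fluorescence of double-stranded DNA made on primed circular M13 template; series mostly up to about 57 µM.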 The method, boiled down:
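Double-stranded DNA product detected by PicoGreen fluorescence after EDTA quench. Compound incubated with B. subtilis holoenzyme (PolC, beta subunit, SSB, primase) before substrate addition; primed replication of M13Gori with dNTPs and NTPs at room temperature; DMSO defines 0% inhibition.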

Test [4] addresses Tumor susceptibility gene 101 protein (Homo sapiens) (UniProt Q99816). The test can be described thus: qHTS Validation Assay for Iinhibitors of HIV-1 Budding by Blocking the Interaction of PTAP/TSG101 (AID 485342; calls by dose curve). The method, boiled down:
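Fluorescence polarization of 50 nM FITC-PTAP peptide bound to 10 uM Tsg101 binding domain was read after 20 min room-temperature incubation with compounds, in 10 mM HEPES pH 7.5, 0.15 M NaCl, 0.01% Tween 20.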

Test [5] addresses Beta-2 adrenergic receptor (Homo sapiens) (UniProt P07550). Description: qHTS validation assay of beta-arrestin-biased ligands of beta2-adrenergic receptor (AID 485366). The method, boiled down: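 Screening used a titration range of up to 46 microM in a beta-arrestin recruitment Tango luciferase assay. Cells in 1% FBS medium were treated 18 hr at 37 degrees C, and luminescence was normalized to %Activity.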

For test [6], the target named is Thioredoxin reductase 1, cytoplasmic (Rattus norvegicus) (UniProt O89049). Description: qHTS Assay for Substrates of Mammalian Selenoprotein Thioredoxin Reductase 1 (TrxR1) (AID 488772).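 Further: series mostly up to about 57 µM; a drop in NADPH fluorescence below the no-compound background marks a TrxR1 substrate.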 The method, boiled down: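 In this dual-purpose format, potential substrates are identified from the first fluorescence read after selenite addition, not from the 8-minute delta. Rat enzyme is preincubated with NADPH and then with compound at ~22 deg C.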

For test [7] the target is unchanged. Description: qHTS Assay for Inhibitors of Mammalian Selenoprotein Thioredoxin Reductase 1 (TrxR1) (AID 488773).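 Further: drop in NADPH fluorescence over an 8 min run after selenite addition; series mostly up to about 57 µM; nearly all actives have a fitted effect of over 40% in size.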 Particulars: Potency: inhibition. The method, boiled down:
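Inhibition is scored from the loss of NADPH fluorescence between first and last reads of an 8-min kinetic run. Selenite (400 uM) was the substrate, added after 15 min compound preincubation at room temperature.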

Test [8] addresses Flap endonuclease 1 (Homo sapiens) (UniProt P39748). Description: qHTS Validation Assay for the Inhibitors of Human Flap endonuclease 1 (FEN1) (AID 488816). The method, boiled down:
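Enzyme reagent 10 nM; cpds pinned; 15 min RT preinc.; substrate 50 nM final; reads t=0 and 15 min; no-enzyme buffer wells as neg. control; normalized data, 4-parameter Hill fit.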

Test [9] has as its target M-phase phosphoprotein 8 (Homo sapiens) (UniProt Q99549). The test can be described thus: qHTS Validation Assay for Inhibitors for MPP8 Chromodomain Interactions with Methylated Histone Tails (AID 488949). Further: nearly all actives have a fitted effect of over 55% in size. Further: potency means the concentration at half of the fitted maximal effect. The method, boiled down:
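AlphaScreen proximity signal from streptavidin donor and Ni-chelate acceptor beads (10 ug/mL each) reported binding of MPP8 to trimethyl-K9 H3(1-18) peptide, both at 50 nM. The complex formed 30 min before a 30 min compound exposure at room temperature, in PBS pH 7.4.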

In test [10] the target is Chromobox protein homolog 1 (Homo sapiens) (UniProt P83916). The test can be described thus: qHTS Validation Assay for Inhibitors of HP1-beta Chromodomain Interactions with Methylated Histone Tails (AID 488953). Further: nearly all actives have a fitted effect of over 50% in size. Further: potency means the concentration at half of the fitted maximal effect. The method, boiled down: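 Compounds pinned into a preassembled complex of HP1-beta and trimethyl-K9 histone H3(1-18) biotin peptide (50 nM each; PBS pH 7.4, 0.01% Tween-20). After 30 min, bead-based AlphaScreen detection followed.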
Chain of Chromobox protein homolog 1 (Homo sapiens) (P83916 whole entry, looked up): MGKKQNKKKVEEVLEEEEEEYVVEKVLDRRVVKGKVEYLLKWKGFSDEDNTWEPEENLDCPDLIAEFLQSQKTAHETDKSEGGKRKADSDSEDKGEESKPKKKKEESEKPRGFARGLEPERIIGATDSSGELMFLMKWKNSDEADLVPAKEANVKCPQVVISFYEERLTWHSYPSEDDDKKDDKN

Test [11] addresses Methanococcus maripaludis chaperonin (MmCpn) (UniProt Q6LX38). The test can be described thus: High-Throughput Screening for Modulators of Cytosolic Chaperonin Activity: MmCpn Primary Screen (AID 488978).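 Further: 50 nM MmCpn enzyme hydrolysing 30 µM ATP at 37 °C.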 The method, boiled down:
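ATPase activity of 50 nM MmCpn was assayed with 30 uM ATP, 10 minutes at 37C, after a 5 min compound preincubation at room temperature. ADP production was read as HTRF emission at 590 and 665 nm.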

Test [12] deals with Transient receptor potential cation channel subfamily V member 1 (Homo sapiens) (UniProt Q8NER1). Description: HTS Assay for Compounds that Act as Enhancers of the Vanilloid Receptor 1 (AID 488979). The method, boiled down: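 TRPV1 cells loaded with Fluo-8 calcium dye; compound added and Ca2+ signal (ex 480/em 520 nm) followed 3 min, then capsaicin at EC20 added and read 2 more min to detect enhancement.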
Chain of Transient receptor potential cation channel subfamily V member 1 (Homo sapiens) (Q8NER1 whole entry, looked up): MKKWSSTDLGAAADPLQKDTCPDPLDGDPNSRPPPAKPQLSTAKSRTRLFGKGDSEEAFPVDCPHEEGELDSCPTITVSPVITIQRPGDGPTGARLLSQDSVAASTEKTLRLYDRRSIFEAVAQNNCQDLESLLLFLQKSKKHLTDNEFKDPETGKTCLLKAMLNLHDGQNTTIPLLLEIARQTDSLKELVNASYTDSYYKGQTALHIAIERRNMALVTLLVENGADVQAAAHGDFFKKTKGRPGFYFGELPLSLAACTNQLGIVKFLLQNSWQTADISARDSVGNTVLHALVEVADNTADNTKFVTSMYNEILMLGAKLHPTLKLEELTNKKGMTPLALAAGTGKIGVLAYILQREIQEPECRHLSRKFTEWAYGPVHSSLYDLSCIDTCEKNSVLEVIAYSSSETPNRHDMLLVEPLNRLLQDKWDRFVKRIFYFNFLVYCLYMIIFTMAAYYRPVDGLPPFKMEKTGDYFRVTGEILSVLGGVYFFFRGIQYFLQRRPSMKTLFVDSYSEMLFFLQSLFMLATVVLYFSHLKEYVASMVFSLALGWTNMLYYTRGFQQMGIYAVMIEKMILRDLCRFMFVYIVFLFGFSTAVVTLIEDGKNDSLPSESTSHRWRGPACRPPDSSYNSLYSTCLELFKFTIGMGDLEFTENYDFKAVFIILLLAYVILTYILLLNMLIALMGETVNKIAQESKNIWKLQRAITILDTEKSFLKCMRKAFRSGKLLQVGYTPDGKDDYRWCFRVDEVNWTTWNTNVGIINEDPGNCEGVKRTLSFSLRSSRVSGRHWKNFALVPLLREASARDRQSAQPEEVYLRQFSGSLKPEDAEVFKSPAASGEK

Test [13] concerns the target Thyrotropin receptor (Homo sapiens) (UniProt P16473). The test can be described thus: qHTS Assay for Antagonists of the Thyroid Stimulating Hormone Receptor (AID 488980). Further: series mostly up to about 58 µM. The method, boiled down: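 Inhibition of cAMP raised by EC80 TSH (4 nM final) was read by HTRF, with lysate cAMP competing against cAMP-d2 for cryptate antibody after 30 min at room temperature. The cells were transfected HEK293 held in phosphodiesterase inhibitor RO 20-1724 at 70 uM.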

The target of test [14] is D(1A) dopamine receptor (Homo sapiens) (UniProt P21728). The test can be described thus: HTS Assay for Allosteric Agonists of the Human D1 Dopamine Receptor: Primary Screen for Agonists (AID 488981). The method, boiled down:
(§1)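 Tetracycline-induced HEK293 Trex D1 cells with forced coupling to calcium, loaded with no-wash calcium dye; kinetic fluorescence read 180 s after compound addition for agonism, then a further 180 s after an EC20 dopamine challenge for potentiation.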

For test [15] the target is unchanged. The test can be described thus: HTS Assay for Allosteric Agonists of the Human D1 Dopamine Receptor: Primary Screen for Antagonists (AID 488983).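 Further: calcium flux response to an EC80 dopamine challenge measured with no-wash dye; nearly all actives have a fitted effect of over 65% in size.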 Further: potency means the concentration at half of the fitted maximal effect. The method, boiled down: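 In this primary screen, compounds are applied to calcium-dye-loaded HEK293 T-REx cells with force-coupled D1 expression induced overnight at 30 C. An EC80 of dopamine follows the 180 s compound phase, and calcium is monitored for a further 180 s.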

Test [16] in a line: qHTS Validation Assay to Find Inhibitors of Chronic Active B-Cell Receptor Signaling (AID 485345; active means well fitted curve in the direction sought with a large enough effect in the main read-out, with a control signal flat, not every such curve was filed as active). The method, boiled down:
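TMD8 ABC-DLBCL cells stably carrying doxycycline-inducible IkappaBalpha–green luciferase fusion plus unfused red luciferase; compounds 46 uM to 3 nM, 4 h at 37C with doxycycline. Corrected green/red luminescence ratio normalized to 10 uM MG-132 and basal cell wells; curves fitted.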

For test [17], the target named is ATP-dependent 6-phosphofructokinase (Trypanosoma brucei brucei) (UniProt O15648). The test can be described thus: qHTS Validation Assay to Find Inhibitors of T. brucei phosphofructokinase (AID 485368). Conditions: outcome: dose series up to 57.5 µM. The method, boiled down: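 PFK-generated ADP was measured after 45 min at room temperature using ADP-Glo. The reaction contained 0.5 mM F6P and 0.1 mM ATP.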

Test [18] has as its target D(1A) dopamine receptor (Homo sapiens) (UniProt P21728). Description: HTS Assay for Allosteric Agonists of the Human D1 Dopamine Receptor: Primary Screen for Potentiators (AID 488982). The method, boiled down: as §1

Results filed as inconclusive are left out. The source made the active and inactive calls. Unless noted, the call rests on the fitted dose curve; in most records, active means well fitted curve in the direction sought with a large enough effect; inconclusive means small, poorly fitted or top-dose-only effect, or another doubt; inactive means no such curve, though single readings can be large; an effect the other way counts as inactive or inconclusive.

Chain of Beta-2 adrenergic receptor (Homo sapiens) (P07550 whole entry, looked up): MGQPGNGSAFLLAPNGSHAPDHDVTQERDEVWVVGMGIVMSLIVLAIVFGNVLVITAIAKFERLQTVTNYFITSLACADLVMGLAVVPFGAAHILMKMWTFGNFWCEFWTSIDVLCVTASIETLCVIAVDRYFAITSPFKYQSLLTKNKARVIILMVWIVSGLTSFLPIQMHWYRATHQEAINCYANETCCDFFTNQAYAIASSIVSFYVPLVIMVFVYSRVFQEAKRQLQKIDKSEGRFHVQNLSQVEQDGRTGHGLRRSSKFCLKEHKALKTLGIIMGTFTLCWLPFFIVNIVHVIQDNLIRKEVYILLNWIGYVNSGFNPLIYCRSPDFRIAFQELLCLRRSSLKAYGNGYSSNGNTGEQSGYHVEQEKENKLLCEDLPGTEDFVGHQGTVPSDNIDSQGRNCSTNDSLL
Chain of Methanococcus maripaludis chaperonin (MmCpn) (Q6LX38 1-543): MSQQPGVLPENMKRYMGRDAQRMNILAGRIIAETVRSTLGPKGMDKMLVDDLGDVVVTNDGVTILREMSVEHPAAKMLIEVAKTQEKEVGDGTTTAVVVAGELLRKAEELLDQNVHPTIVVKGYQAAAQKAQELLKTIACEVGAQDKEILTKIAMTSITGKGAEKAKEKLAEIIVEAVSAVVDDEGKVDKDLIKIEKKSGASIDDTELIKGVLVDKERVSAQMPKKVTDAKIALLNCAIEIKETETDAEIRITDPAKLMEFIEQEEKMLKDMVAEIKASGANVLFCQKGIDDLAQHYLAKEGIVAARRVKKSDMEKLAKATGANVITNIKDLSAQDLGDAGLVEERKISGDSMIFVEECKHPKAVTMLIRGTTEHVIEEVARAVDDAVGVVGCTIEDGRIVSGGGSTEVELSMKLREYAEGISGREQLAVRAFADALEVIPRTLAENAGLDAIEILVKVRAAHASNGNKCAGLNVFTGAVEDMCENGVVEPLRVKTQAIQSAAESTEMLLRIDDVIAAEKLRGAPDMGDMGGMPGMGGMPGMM
Chain of D(1A) dopamine receptor (Homo sapiens) (P21728 whole entry, looked up): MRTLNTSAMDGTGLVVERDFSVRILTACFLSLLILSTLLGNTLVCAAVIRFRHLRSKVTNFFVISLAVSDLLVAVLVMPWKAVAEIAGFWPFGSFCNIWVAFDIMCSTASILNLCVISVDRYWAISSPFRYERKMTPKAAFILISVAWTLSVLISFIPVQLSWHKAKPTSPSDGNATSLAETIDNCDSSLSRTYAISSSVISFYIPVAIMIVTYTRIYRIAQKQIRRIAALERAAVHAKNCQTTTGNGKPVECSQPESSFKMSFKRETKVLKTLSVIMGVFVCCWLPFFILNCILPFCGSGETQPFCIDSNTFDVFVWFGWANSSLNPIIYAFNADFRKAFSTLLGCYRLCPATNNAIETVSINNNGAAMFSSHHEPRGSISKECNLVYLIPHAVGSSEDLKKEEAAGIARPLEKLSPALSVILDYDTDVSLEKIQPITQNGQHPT
Chain of DNA polymerase III PolC-type (Bacillus subtilis (strain 168)) (P13267 whole entry, looked up): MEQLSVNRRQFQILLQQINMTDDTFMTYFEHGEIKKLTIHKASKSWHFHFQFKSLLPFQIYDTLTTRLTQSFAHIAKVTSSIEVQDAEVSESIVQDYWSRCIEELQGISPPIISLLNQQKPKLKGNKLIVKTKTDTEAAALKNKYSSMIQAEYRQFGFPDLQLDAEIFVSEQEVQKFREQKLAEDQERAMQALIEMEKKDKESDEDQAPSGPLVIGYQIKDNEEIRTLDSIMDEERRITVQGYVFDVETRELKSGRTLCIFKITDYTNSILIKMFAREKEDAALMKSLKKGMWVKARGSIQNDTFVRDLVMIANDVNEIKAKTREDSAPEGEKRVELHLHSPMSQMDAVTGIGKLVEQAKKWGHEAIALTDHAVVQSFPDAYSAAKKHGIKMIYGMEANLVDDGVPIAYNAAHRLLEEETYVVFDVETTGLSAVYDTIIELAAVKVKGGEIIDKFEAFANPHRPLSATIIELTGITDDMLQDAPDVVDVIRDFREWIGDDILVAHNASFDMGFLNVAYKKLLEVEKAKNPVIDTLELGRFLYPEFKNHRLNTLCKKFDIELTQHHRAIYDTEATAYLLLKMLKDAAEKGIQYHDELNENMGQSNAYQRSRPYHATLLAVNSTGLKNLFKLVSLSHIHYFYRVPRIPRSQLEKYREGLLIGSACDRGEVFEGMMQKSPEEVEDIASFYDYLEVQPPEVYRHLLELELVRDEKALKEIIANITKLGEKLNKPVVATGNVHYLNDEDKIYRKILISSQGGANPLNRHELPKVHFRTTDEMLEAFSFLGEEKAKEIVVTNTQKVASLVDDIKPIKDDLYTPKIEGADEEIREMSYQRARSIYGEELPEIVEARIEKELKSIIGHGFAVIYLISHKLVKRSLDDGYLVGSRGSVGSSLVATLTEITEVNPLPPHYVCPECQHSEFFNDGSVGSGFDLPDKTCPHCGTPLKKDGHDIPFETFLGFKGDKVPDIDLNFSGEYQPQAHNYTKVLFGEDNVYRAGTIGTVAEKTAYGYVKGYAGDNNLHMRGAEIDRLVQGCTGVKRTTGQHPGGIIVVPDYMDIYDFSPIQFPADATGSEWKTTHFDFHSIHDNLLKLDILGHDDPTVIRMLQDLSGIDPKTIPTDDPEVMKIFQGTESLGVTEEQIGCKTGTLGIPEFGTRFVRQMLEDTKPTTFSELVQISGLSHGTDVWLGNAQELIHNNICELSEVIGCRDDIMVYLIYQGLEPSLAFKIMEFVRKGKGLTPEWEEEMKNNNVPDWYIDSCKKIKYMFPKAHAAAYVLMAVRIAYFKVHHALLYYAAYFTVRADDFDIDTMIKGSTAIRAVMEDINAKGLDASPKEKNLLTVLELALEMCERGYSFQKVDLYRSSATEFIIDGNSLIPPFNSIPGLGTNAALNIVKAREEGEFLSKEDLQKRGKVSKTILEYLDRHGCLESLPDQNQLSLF
Chain of Tumor susceptibility gene 101 protein (Homo sapiens) (Q99816 whole entry, looked up, the tested form may be a part): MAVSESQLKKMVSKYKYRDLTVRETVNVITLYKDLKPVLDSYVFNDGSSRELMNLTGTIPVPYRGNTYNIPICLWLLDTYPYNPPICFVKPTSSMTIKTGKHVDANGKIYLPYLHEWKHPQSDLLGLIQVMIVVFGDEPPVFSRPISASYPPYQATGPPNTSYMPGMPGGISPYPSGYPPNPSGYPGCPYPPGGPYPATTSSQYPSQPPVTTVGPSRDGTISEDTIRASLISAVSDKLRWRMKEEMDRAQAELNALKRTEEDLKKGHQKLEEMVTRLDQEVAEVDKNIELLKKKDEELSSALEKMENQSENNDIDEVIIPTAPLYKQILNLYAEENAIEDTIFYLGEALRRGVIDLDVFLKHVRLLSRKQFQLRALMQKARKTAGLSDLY
Chain of Thyrotropin receptor (Homo sapiens) (P16473 whole entry, looked up): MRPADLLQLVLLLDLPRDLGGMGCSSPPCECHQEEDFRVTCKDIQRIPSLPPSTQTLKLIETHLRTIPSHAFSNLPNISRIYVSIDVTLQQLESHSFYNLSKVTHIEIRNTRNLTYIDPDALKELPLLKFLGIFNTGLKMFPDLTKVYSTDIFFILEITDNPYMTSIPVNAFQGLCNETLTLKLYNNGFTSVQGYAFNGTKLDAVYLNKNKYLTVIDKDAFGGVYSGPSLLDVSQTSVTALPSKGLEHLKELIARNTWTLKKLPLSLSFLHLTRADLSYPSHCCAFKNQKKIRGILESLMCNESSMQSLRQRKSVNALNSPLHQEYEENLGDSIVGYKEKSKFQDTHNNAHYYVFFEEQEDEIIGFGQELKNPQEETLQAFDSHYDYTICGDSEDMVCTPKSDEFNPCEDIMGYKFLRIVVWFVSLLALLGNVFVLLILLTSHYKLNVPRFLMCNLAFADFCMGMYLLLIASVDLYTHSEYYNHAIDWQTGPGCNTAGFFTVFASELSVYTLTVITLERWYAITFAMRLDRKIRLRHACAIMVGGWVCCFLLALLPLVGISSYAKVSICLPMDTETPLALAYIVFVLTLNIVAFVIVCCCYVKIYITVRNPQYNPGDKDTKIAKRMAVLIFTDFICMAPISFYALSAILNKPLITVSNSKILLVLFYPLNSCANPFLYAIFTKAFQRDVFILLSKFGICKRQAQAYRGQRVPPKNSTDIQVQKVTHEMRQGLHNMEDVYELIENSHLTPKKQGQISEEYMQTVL

With `O=C1CCc2cc(OCCCCc3nnnn3C3CCCCC3)ccc2N1`, the Potency entry in test [1], in test [3], in [7], in test [8], in test [9] and in [10] was “inactive” throughout. Moreover, the Potency entry in [14] and in test [15] was “inactive” each time. In addition, the compound was classed as inactive in [2], in [4], in [5], in test [6], in [11] and in [12]. The compound was classed as inactive in test [13].
As to `C1COC(NC(C2CC2)C2CC2)=N1`, the outcome in test [2], in test [4], in [16], in test [5], in [17] and in test [6] was inactive. For the same compound, the result in test [11], in test [12] and in test [13] was inactive. Further, the Potency result in test [3], in test [7], in test [8], in [9], in test [14] and in [15] was “inactive” each time.
On to `CCOC(=O)N1CCC(=C2c3ccc(Cl)cc3CCc3cccnc32)CC1`, for which the compound was classed as inactive in test [2], in test [4], in [5], in test [6], in [11] and in test [12]. Moreover, the Potency entry in test [3], in test [7], in test [8], in test [9], in test [14] and in test [18] was “inactive” in each case. In [15], the Potency result was “inactive”.
Take `O=c1n(CCCN2CCN(c3cccc(Cl)c3)CC2)nc2ccccn12`: the Potency result in test [1], in [3], in [7], in test [8], in test [9] and in test [10] was “inactive” each time. Also, in test [14], the Potency entry is “inactive”. The outcome in test [2], in test [4], in [5], in [6], in test [11] and in [12] was inactive. Besides, in test [13], the call was inactive. Besides, the Potency in test [15] is 11.2 µM (active).
`Oc1ccc(C2CNCCc3c2cc(O)c(O)c3Cl)cc1` (centres undefined): the Potency result in test [1] and in test [9] was “inactive” throughout. In addition, the compound was called inactive in test [2], in [4], in test [16], in [5], in [6] and in [11]. Moreover, the result in test [12] and in test [13] was inactive. Moreover, the Potency in [10] was 0.0067 µM (active).
Turning to `O=C(O)COCCN1CCN(C(c2ccccc2)c2ccc(Cl)cc2)CC1` (centres undefined), the compound was called inactive in [2], in test [4], in [16], in test [5], in test [6] and in test [11]. Moreover, the Potency result in [7], in test [8], in test [9], in test [10], in [14] and in [15] was “inactive” in each case.
In the case of `CN1CCN(CCCN2c3ccccc3Sc3ccc(C(F)(F)F)cc32)CC1`, the compound was classed as inactive in test [2], in test [4], in test [5], in [17], in [6] and in [11]. The call in test [13] was inactive. The Potency result in test [3], in test [7], in [8] and in test [14] was “inactive” each time. Besides, the results for the Potency in test [9] and in test [10] were 20 µM (active) and 31.6 µM (active), respectively.
